High-throughput results (PubChem BioAssay)
An excerpt weighted towards active compounds, which were near 9.5% of everything screened.
Tau ThT inhib: tau fibrillization inhibition (ThT binding). recombinant tau K18 P301L, heparin-induced fibrillization, ThT fluorescence. 2.1% of 270,000 active. Potency, µM (series often up to 57.4 µM), most hits filed as inhibitors. P10636. AID 1460; note: nearly all actives have a fitted effect of over 55% in size
Target sequence (P10636 561-689 P618L limits assumed): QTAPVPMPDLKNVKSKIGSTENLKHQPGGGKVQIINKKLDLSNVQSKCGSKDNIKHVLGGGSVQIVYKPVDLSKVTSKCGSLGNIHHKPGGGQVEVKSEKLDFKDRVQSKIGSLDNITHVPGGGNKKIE
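Fibril formation assay: tau K18 P301L at 15 uM with trace Alexa 594 label, heparin inducer 20 uM, pH 7 sodium acetate buffer, 37 C for 6 hr; endpoint ThT signal.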
Tau fluor cs: counter-screen for tau fibril formation inhibitors; tau K18 P301L (four-repeat tau fragment) Alexa594 fluorescence, heparin fibrillization; Potency, µM (titrated, usually from 57.7 µM); 0.93% of 280,000 active; note: nearly all actives have a fitted effect of over 55% in size
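Human K18 P301L tau (15 uM unlabeled plus 0.24 uM Alexa 594-labeled, final) in 100 mM sodium acetate pH 7 was mixed with compound and 20 uM heparin and incubated 6 hr at 37 C.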
NPSR antag: neuropeptide S receptor (human) antagonism, cAMP; Q6W5P4; CHO-NPSR cells, cAMP TR-FRET, antagonist mode; 1% of 220,000 active; Potency, µM (series often up to 38.3 µM), most hits filed as inhibitors; note: nearly all actives have a fitted effect of over 50% in size
Target sequence (Q6W5P4 whole entry, looked up): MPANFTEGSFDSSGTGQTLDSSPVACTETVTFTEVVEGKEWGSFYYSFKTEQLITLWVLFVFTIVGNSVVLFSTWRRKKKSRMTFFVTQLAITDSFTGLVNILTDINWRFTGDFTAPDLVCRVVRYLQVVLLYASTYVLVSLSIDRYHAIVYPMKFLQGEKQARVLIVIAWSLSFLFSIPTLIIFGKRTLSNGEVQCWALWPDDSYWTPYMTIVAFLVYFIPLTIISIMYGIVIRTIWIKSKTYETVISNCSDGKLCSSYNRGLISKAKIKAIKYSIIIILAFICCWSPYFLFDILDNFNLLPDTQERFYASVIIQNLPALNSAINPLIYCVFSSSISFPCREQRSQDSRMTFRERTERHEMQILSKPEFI
HPGD block: blocks human HPGD enzyme activity. 4.3% of 150,000 active. P15428. purified HPGD, NADH fluorescence kinetic, PGE2 substrate. Potency, µM, most hits filed as inhibitors; active = well fitted inhibition curve with a large enough effect, not every such curve was filed as active; inconclusive = small, poorly fitted or top-dose-only effect, or another doubt; inactive = no such curve, though single readings can be large or run the other way
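NADH formation kinetics: reaction with 30 uM PGE2 and 1 mM NAD+ (final), 20 nM enzyme, Tris-HCl pH 8 with Tween 20, after 15 min compound preincubation at room temperature. Fluorescence change, last versus first of five reads.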
ALDH1A1 block: ALDH1A1 (human) enzyme inhibition; Purified ALDH1A1, NADH fluorescence, propionaldehyde substrate; P00352; Potency, µM (series often up to 75.3 µM), hits mostly inhibitors; AID 1030; 7.3% of 220,000 active; active = well fitted inhibition curve with a large enough effect, not every such curve was filed as active; inconclusive = small, poorly fitted or top-dose-only effect, or another doubt; inactive = no such curve, though single readings can be large or run the other way
Tau FP inhib: blocks human tau fibril formation measured by polarization. K18 P301L tau heparin fibrillization, Alexa594 FP, 6 h. Potency, µM (highest dose often 57.7 µM), hits mostly inhibitors. 0.39% of 280,000 active; note: nearly all actives have a fitted effect of over 55% in size
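Recombinant K18 P301L […], labeled with Alexa 594 at 0.24 uM over 15 uM unlabeled; heparin inducer 20 uM final; 37 C, 6 hr; FP endpoint.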
A number is an active result; – = inactive; ? = inconclusive; · = not tested or not shown; [ ] = another dose, or the depositor's remark. Unless noted, calls come from the whole dose curve; as a rule, active = well fitted curve in the direction sought with a large enough effect; inconclusive = small, poorly fitted or top-dose-only effect, or another doubt; inactive = no such curve, though single readings can be large; an effect the other way counts as inactive or inconclusive.

SMILES	Tau ThT inhib	Tau fluor cs	NPSR antag	HPGD block	ALDH1A1 block	Tau FP inhib
CC1Cc2ccccc2N1C(=O)CSc1nccc(=O)[nH]1 (centres undefined)	–	–	–	·	?	–
CC1=NCCN1S(=O)(=O)c1cc([N+](=O)[O-])ccc1Cl	–	–	–	·	7.94µM	–
O=C(/C=C/c1ccccc1Cl)N(Cc1ccc(Cl)cc1)C1CCS(=O)(=O)C1 (centres undefined)	–	–	–	–	–	–
COc1cc2nc(CN(C)CC(=O)Nc3ccc(N4CCOCC4)cc3)[nH]c(=O)c2cc1OC	–	–	–	?	28.2µM	–
CCOC(=O)c1c(Nc2ccc(Cl)cc2)sc(/C=C2\C=Nc3ccccc32)c1O	?	?	–	–	–	?
COC(=O)c1ccc(Cn2c(O)c(N=NC(N)=S)c3ccccc32)o1	·	–	–	·	·	–
O=C(CSc1n[nH]c(-c2ccccc2Cl)n1)N1CCN(c2ccc(F)cc2)CC1	–	–	·	·	·	–
COc1cc(/C=C2\C(=O)ON=C2c2ccccc2)cc(OC)c1OC	?	–	–	14µM	?	–
O=C(NCc1ccco1)Nc1cccc([N+](=O)[O-])c1	–	–	–	·	·	–
CN(c1ccc(C(=O)NC2CC2)cc1)S(=O)(=O)c1ccccc1	–	–	–	13µM	–	–
CN(C)CCCNC(=S)Nc1ccc(Br)cc1	–	–	–	·	·	–
COc1ccc(NC(=O)N2CC[C@@]3(CCCN(C(=O)c4csnn4)C3)C2)cc1	·	·	·	–	?	·
COc1ccc(-c2cc(-c3ccc(OC)c(OC)c3)n[nH]2)c(O)c1	–	16µM[quencher]	–	–	–	–
Cc1nonc1NC(=O)CSc1nc(C2CCCCC2)nc2ccccc12	–	–	?	–	–	–
O=C(c1ccc2c(c1)N(Cc1ccc(Cl)cc1)C(=O)c1ccccc1S2=O)N1CCOCC1 (centres undefined)	–	–	·	·	·	–
COC(=O)c1ccc2c(=O)n(CCCCCC(=O)O)c(=S)[nH]c2c1	–	–	–	?	14µM	–
Cc1cc(C)nc(SCNC(=O)c2ccc(F)cc2)n1	–	–	–	14µM	–	–
O=C(O)CCCC(=O)Nc1ccc(OCc2nc3ccccc3s2)cc1	?	–	–	·	1.8µM	–
Cc1cc(CN2CCN(c3cccc(C)c3C)CC2)cs1	?	–	·	·	·	–
CC(=O)NC(=S)Nc1ccc(NC(=S)NC(=O)/C=C/c2ccco2)cc1	·	?	–	·	·	–
CCCC(=O)NC(=S)Nc1sc2c(c1C(N)=O)CCC2	?	–	–	25µM	8.9µM	–
CCOC(=O)c1sc(NC(=O)c2ccc(C)o2)nc1C	–	–	–	20µM	–	–
O=[N+]([O-])c1ccc(O)c(-c2nc(-c3ccccc3)c(-c3cccs3)[nH]2)c1	20µM	11µM[quencher]	?	–	?	–
COCc1cc(C)nc2sc(C(=O)Nc3cc(C)ccc3F)c(N)c12	–	–	·	·	·	–
CCN(CC)c1ccc(NC2=C(Cl)C(=O)c3ccccc3C2=O)cc1	2.8µM	2.2µM[quencher]	13µM	7.9µM	10µM	5µM
SMILES	Tau ThT inhib	Tau fluor cs	NPSR antag	HPGD block	ALDH1A1 block	Tau FP inhib
Cc1nc(SC2CC(=O)N(c3ccccc3)C2=O)nc2c1CCCC2 (centres undefined)	–	–	–	–	–	–
CCn1c(N2CCN(CC(=O)c3c[nH]c4ccccc34)CC2)nc2c1c(=O)[nH]c(=O)n2C	–	–	–	–	22µM	–
CCN1C(C)=C(C(=O)OC)C(c2ccccc2)N2C(=O)[C@@]3(C(=O)OC)O[C@@]12C1C(=O)CCCC13 (some centres undefined)	?	–[11.6 µM]	·	·	–[13.5 µM]	–[11.6 µM]
O=C(Cn1c(O)c(/C=C2\C=Nc3ccccc32)sc1=O)N1CCOCC1	–	–	–	·	–	–
COC(=O)CC1C(=O)NCCN1C(=O)c1sc2ccccc2c1Cl (centres undefined)	·	·	–	·	·	·
CC1=NN(c2ccccc2)C(=O)/C1=C\c1sccc1C	?	–	–	·	·	–
C#CCNC(=O)C(C)c1ncc(C(F)(F)F)cc1Cl (centres undefined)	–	–	–	·	–	–
COc1cc2c(cc1OC)C1(CCCC1)CNC2c1cccc([N+](=O)[O-])c1 (centres undefined)	–	–	–	·	–	–
Cc1ccc(-c2nnc(SCC(=O)N3CCOCC3)nc2-c2ccc(C)cc2)cc1	?	–	?	18µM	?	–
O=C(CCc1nc2ccccc2c(=O)[nH]1)OCCOc1ccc(Cl)cc1	?	–	–	·	–	–
O=C(O)CSCC(=O)Nc1cc(C(F)(F)F)ccc1Cl	–	–	–	–	?	–
N#CC1=C2SCC(O)(c3ccccc3)N2C(=O)CC1c1cccs1 (centres undefined)	–	–	–	·	0.035µM	–
CN(C)C1C(=O)C(C(N)=O)C(=O)C2(O)C(=O)C3C(=O)c4c(O)ccc(Cl)c4C(O)C3CC12 (centres undefined)	?	–	·	–	–	–
CCN(CC)c1ccc(NC(=O)C2CC3CCC2C3)cc1 (centres undefined)	?	–	–	18µM	13µM	–
CCC(=O)NC1(Cc2ccc(O)cc2)CCCCC1	–	–	–	·	–	–
CCCCC(=O)Nc1cc([N+](=O)[O-])ccc1Cl	–	–	–	–	–	–
CCS(=O)(=O)n1nc(-c2ccco2)nc1SC	–	–	–	8.91µM	22.4µM	–
COc1cccc(NC(=O)Cn2c(=O)n(Cc3ccc4c(c3)OCO4)c(=O)c3oc4ccccc4c32)c1	?	?	·	·	·	28µM
COc1ccc(C(=O)Oc2ccc(C3NC(=O)c4c(sc5c4CCN(C)C5)N3)cc2OC)cc1 (centres undefined)	4µM	–	·	·	·	?
CCC(C)NC(=O)CNC(=S)N(Cc1ccccc1F)C1CCCCC1 (centres undefined)	–	–	–	·	10µM	–
Cc1ccccc1CSc1nc(-c2cccc(F)c2)nc2c1Cc1c(CO)cnc(C)c1O2	–	–	·	·	·	–
CC(C)OC(=O)n1c(=S)oc2ccccc21	–	–	–	?	7.1µM	–
O=C(/C(=N\Nc1ccc([N+](=O)[O-])cc1)Sc1nnnn1-c1ccccc1)c1ccccc1	?	?	–	–	3.2µM	–
COCC(=O)N1CCC2(CC1)CN(Cc1ccccc1OC)C2	·	·	·	–	–	·
COc1ccc(C(=O)c2c[nH]c(C(=O)NCc3ccco3)c2)cc1	–	–	–	?	?	–
CCn1ncc(CNC(=O)C2(C)CC2(Cl)Cl)c1C (centres undefined)	–	–	–	11µM	–	–
O=C(Nc1ccc(F)cc1F)C(Cc1ccccc1)N1Cc2ccccc2C1=O (centres undefined)	–	–	·	·	·	–
O=C(Nc1ccc(-c2noc(CCc3ccccc3)n2)cc1)c1ccco1	–	?	–	25µM	?	?
